An excerpt weighted towards active compounds, which were near 3.4% of everything screened.
GPR151 activ: activates the human receptor GPR151; 650,000 tested, 1% active; AID 1508602; activation, % at 11.2 µM; PathHunter beta-arrestin GPR151 cells, luminescence; Q8TDV0; in the data active means activation above about 4.9%
TEAD-YAP inh: TEAD-YAP interaction inhibition | HEK-TIYL cells, TEAD-Gal4/YAP UAS-luciferase luminescence | 640,000 tested, 1.4% active | inhibition, % at 9.12 µM; in the data active means inhibition above about 32%
MITF primary: inhibitors of human MITF; AID 1259374; inhibition, % at 2.6 µM; AlphaScreen MITF homodimerization, bead proximity signal; O75030; 650,000 tested, 0.91% active; in the data active means inhibition above about 50%
Target sequence (O75030 whole entry, looked up): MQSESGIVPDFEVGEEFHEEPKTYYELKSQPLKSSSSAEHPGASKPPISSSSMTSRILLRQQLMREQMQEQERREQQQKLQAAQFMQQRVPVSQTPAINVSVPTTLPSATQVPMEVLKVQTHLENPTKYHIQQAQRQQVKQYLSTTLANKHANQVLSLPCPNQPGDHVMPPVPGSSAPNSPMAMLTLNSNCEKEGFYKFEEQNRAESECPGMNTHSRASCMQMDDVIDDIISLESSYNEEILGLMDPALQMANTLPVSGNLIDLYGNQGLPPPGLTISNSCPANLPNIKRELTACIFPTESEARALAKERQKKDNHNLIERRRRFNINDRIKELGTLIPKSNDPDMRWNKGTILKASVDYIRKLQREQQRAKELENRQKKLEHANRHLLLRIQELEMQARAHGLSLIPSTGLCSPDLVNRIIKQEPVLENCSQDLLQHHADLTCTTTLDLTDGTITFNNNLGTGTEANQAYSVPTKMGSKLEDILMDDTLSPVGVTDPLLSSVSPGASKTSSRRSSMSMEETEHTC
FBW7 act: human FBW7 E3 ligase activation, primary screen; normalized activity (activation), % at 26.1 µM; AID 1259310; AlphaScreen FBW7–phospho-cyclin E peptide binding, activator screen; Q969H0; 650,000 tested, 0.13% active; in the data active means normalized activity above about 1.9%;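 further: purified mutant Fbw7 with reduced substrate affinity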
Numbers stand for hits; ! = not confirmed by another sample.

Screening COc1cccc(-c2nn3c(C4COc5ccccc5O4)nnc3s2)c1 (stereo unspecified) returned GPR151 activ inactive, TEAD-YAP inh 61.3, MITF primary inactive and FBW7 act inactive.
CC(C)(C)NC(=O)C(c1ccccc1F)N(C(=O)c1csnn1)c1cccc(F)c1 (stereo unspecified) was read as GPR151 activ inactive, TEAD-YAP inh inactive, MITF primary inactive and FBW7 act inactive.
O=C1NC(=S)S/C1=C\c1ccc(O)c(O)c1 was read as GPR151 activ inactive, TEAD-YAP inh inactive, MITF primary 54.6 and FBW7 act inactive.
For CN(C)c1ccc(/C=C/c2sc3ccc4ccccc4c3[n+]2C)cc1 the results were GPR151 activ inactive, TEAD-YAP inh 53, MITF primary inactive and FBW7 act inactive.
`O=C1CC(c2ccc(Cl)cc2)CC2=C1C(c1ccc(C(F)(F)F)cc1)Nc1ccccc1N2` (stereo unspecified) gave GPR151 activ inactive, TEAD-YAP inh inactive, MITF primary inactive and FBW7 act inactive.
Screening O=C(NC1CC1)c1ccc2nc(-c3ccco3)c(-c3ccco3)nc2c1 returned GPR151 activ inactive, TEAD-YAP inh inactive, MITF primary 71 and FBW7 act inactive.
O=C(N/N=C/c1ccc(/C=N/NC(=O)c2ccc(O)c(O)c2)cc1)c1ccc(O)c(O)c1 was read as GPR151 activ inactive, TEAD-YAP inh inactive, MITF primary 106.8 and FBW7 act inactive.
`O=c1cnnc(N/N=C/c2ccccc2O)[nH]1` gave GPR151 activ inactive, TEAD-YAP inh inactive, MITF primary 108.4 and FBW7 act inactive.
COc1ccc(CC(=O)Nc2cc(Nc3ccccc3-c3ncn[nH]3)ccn2)cc1 was read as GPR151 activ inactive, TEAD-YAP inh inactive, MITF primary inactive and FBW7 act inactive.
`C#CCOc1ccc(/C=C2/SC(=S)N(CCC(=O)O)C2=O)cc1` gave GPR151 activ inactive, TEAD-YAP inh 58.5, MITF primary inactive and FBW7 act inactive.
For COc1ccc2c(c1)CC/C(=C\c1cccn1C)C2=O the results were GPR151 activ inactive, TEAD-YAP inh 45.8, MITF primary inactive and FBW7 act inactive.
`CN(Cc1ccccc1)S(=O)(=O)c1cc(C(=O)Nc2ccc(Br)cc2)ccc1F` gave GPR151 activ inactive, TEAD-YAP inh 41, MITF primary inactive and FBW7 act inactive.
Cc1ccccc1Oc1cc(NC(=O)c2c(-c3ccccc3)nn(-c3ccccc3)c2C)cc([N+](=O)[O-])c1 was read as GPR151 activ inactive, TEAD-YAP inh inactive, MITF primary inactive and FBW7 act inactive.
`COC(=O)C(=C/C(C)=C/N(C)C)C(=O)OC` gave GPR151 activ inactive, TEAD-YAP inh inactive, MITF primary inactive and FBW7 act inactive.
`Cc1cc(/C=C(/C#N)C(=O)NC(C)C)c(C)n1-c1ccc2c(c1)OCO2` gave GPR151 activ inactive, TEAD-YAP inh inactive, MITF primary inactive and FBW7 act inactive.
NS(=O)(=O)c1cccc2c1c([N+](=O)[O-])cc1[nH]c(=O)c(=O)[nH]c12 was read as GPR151 activ inactive, TEAD-YAP inh inactive, MITF primary 69! and FBW7 act inactive.
Screening CN(Cc1ccsc1)Cc1c(C(=O)N(C)C)nc2ccc(Cl)cn12 returned GPR151 activ inactive, TEAD-YAP inh inactive, MITF primary inactive and FBW7 act inactive.
For Cc1cc(Nc2ccc(Cl)cc2)nc(-n2nc(C)cc2C)n1 the results were GPR151 activ inactive, TEAD-YAP inh 47, MITF primary inactive and FBW7 act inactive.
Screening COCCn1c2c(c(=O)[nH]c1=O)C(c1ccccc1)C1=C(N2)c2ccccc2C1=O (stereo unspecified) returned GPR151 activ inactive, TEAD-YAP inh inactive, MITF primary inactive and FBW7 act inactive.
COc1cccc(NCC(O)Cn2c3ccc(Cl)cc3c3cc(Cl)ccc32)c1 (stereo unspecified) was read as GPR151 activ inactive, TEAD-YAP inh inactive, MITF primary inactive and FBW7 act inactive.
For Cn1c(N)c(C#N)c2nc3ccccc3nc21 the results were GPR151 activ inactive, TEAD-YAP inh inactive, MITF primary inactive and FBW7 act inactive.
Screening CC1Oc2nc3ccccc3cc2CN(Cc2cccs2)C1=O (stereo unspecified) returned GPR151 activ inactive, TEAD-YAP inh inactive, MITF primary inactive and FBW7 act inactive.
Oc1c(C(Nc2cccc(C(F)(F)F)c2)c2cccnc2)ccc2cccnc12 (stereo unspecified) was read as GPR151 activ inactive, TEAD-YAP inh inactive, MITF primary 65 and FBW7 act inactive.
Screening Cc1oc2cc(OS(C)(=O)=O)ccc2c(=O)c1-c1ccc(Br)cc1 returned GPR151 activ inactive, TEAD-YAP inh 34, MITF primary inactive and FBW7 act inactive.
For C=CCNC(=O)C(CC(C)C)N1C(=O)c2ccccc2C1=O (stereo unspecified) the results were GPR151 activ inactive, TEAD-YAP inh inactive, MITF primary inactive and FBW7 act inactive.
Screening N#Cc1c(NC(=O)CSc2ncn[nH]2)sc2c1CCCCC2 returned GPR151 activ inactive, TEAD-YAP inh 68, MITF primary inactive and FBW7 act inactive.
`COc1cccc2cc(-c3cn4ccc(C)cc4n3)c(=O)oc12` gave GPR151 activ inactive, TEAD-YAP inh inactive, MITF primary inactive and FBW7 act inactive.
`CCC(=O)NC(c1ccccc1OC)c1cc([N+](=O)[O-])c2cccnc2c1O` (stereo unspecified) gave GPR151 activ inactive, TEAD-YAP inh inactive, MITF primary 97.6 and FBW7 act inactive.
CC(=O)c1ccc(N2CCN(C(=O)Cc3ccc(Cl)cc3)CC2)cc1 was read as GPR151 activ inactive, TEAD-YAP inh inactive, MITF primary inactive and FBW7 act inactive.
For C=CCN1C(=O)/C(=C/c2ccc(OCc3ccc(C(=O)O)cc3)cc2)C(=O)NC1=S the results were GPR151 activ inactive, TEAD-YAP inh inactive, MITF primary inactive and FBW7 act inactive.
Screening CCOc1ccc(NC(=O)c2ccc(F)c(S(=O)(=O)N(CCc3ccccc3)Cc3ccccc3)c2)cc1 returned GPR151 activ inactive, TEAD-YAP inh inactive, MITF primary inactive and FBW7 act inactive.
For CCn1cnc2c(Nc3ccc(F)cc3)ncnc21 the results were GPR151 activ inactive, TEAD-YAP inh 34, MITF primary inactive and FBW7 act inactive.
`CN(C)S(=O)(=O)c1ccc(C(=O)OCc2cc(=O)oc3ccc4ccccc4c23)cc1` gave GPR151 activ inactive, TEAD-YAP inh inactive, MITF primary inactive and FBW7 act inactive.
Cc1cc2c(cc(C(=O)NCCc3ccccc3)n2C)s1 was read as GPR151 activ inactive, TEAD-YAP inh 57.6, MITF primary inactive and FBW7 act inactive.
Screening COc1cc(Nc2nc(-c3ccc(C(N)=O)cc3)nc3c2ncn3Cc2ccc(C(F)(F)F)cc2)cc(OC)c1OC returned GPR151 activ inactive, TEAD-YAP inh 52.9, MITF primary inactive and FBW7 act inactive.
COc1ccccc1C(=O)NNC(=O)C(=O)Nc1cccc2ccccc12 was read as GPR151 activ inactive, TEAD-YAP inh inactive, MITF primary inactive and FBW7 act inactive.
COc1ccc(CCNc2nc(-c3ccc(C(N)=O)cc3)nc3c2ncn3C2CCCCC2)cc1 was read as GPR151 activ inactive, TEAD-YAP inh inactive, MITF primary inactive and FBW7 act inactive.
CCCNc1ccc2ncc(-c3cccc(C(N)=O)c3)n2n1 was read as GPR151 activ inactive, TEAD-YAP inh 32.9, MITF primary inactive and FBW7 act inactive.
Screening Cc1ccc(C(C)(C)CC(=O)N2CCN(S(=O)(=O)c3ccc([N+](=O)[O-])cc3)CC2)cc1 returned GPR151 activ inactive, TEAD-YAP inh inactive, MITF primary inactive and FBW7 act inactive.

Bioassay records deposited in PubChem by The Scripps Research Institute Molecular Screening Center.
